Reference: the supplement of paper PMC11732987, “Enantioselective OTUD7B fragment discovery through chemoproteomics screening and high-throughput optimisation” (Communications Chemistry, 2025)

How the values were obtained:
Experiment in all cases: log2 ratio of Biotin-Ahx-Ub-VS probe labelling (fragment/DMSO); higher = less target engagement (more negative = stronger competition), active = hit call of the paper (q ≤ 0.05, log2 ratio ≤ -1)
Settings in all cases: compound concentration: 200 uM; treatment time: 3 h
USP19 = molecular target: T1, USP19 (UniProt O94966)
T1 sequence (whole entry): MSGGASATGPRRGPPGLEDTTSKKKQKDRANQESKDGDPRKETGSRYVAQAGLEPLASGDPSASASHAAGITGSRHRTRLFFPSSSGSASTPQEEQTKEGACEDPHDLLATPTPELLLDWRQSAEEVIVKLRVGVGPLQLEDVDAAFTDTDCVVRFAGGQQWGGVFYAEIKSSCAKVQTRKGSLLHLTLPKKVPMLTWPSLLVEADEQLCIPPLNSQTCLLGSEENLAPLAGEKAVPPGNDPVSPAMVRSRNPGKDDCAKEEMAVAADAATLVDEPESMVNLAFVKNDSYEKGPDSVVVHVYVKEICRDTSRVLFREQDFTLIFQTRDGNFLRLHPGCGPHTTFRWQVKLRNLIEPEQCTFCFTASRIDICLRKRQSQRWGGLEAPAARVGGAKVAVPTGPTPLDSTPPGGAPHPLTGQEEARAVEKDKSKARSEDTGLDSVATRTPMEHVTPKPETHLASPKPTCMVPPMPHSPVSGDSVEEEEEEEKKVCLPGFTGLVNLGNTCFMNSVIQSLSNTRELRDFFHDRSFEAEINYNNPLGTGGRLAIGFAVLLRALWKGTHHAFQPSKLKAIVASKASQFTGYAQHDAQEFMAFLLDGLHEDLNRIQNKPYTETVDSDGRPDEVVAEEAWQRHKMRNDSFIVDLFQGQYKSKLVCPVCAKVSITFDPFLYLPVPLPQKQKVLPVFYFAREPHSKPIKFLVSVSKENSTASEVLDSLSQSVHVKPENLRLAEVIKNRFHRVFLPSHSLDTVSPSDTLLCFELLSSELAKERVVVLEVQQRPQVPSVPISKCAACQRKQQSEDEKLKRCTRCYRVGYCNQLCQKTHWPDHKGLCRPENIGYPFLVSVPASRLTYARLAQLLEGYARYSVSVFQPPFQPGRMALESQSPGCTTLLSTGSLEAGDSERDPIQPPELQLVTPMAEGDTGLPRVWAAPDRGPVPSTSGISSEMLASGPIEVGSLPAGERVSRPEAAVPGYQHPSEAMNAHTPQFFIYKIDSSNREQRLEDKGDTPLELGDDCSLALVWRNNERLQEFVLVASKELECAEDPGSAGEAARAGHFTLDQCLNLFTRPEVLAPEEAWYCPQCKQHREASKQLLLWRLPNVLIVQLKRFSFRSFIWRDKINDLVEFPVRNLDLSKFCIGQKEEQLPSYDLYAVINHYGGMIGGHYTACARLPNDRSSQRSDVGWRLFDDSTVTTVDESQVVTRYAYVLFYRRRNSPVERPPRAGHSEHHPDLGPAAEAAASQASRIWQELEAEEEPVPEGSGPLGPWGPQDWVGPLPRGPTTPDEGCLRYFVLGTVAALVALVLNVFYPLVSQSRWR
Procedure, shortened: (§1)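 HEK293T lysate, 495 µg per sample in Tris/CHAPS/IGEPAL buffer with protease inhibitors, was treated in triplicate with fragment at 200 µM or vehicle for 3 h and then with Biotin-Ahx-Ub-VS at 0.5 µM final for 1 h. Labelled DUBs were NeutrAvidin-enriched, digested with LysC and trypsin, and run by diaPASEF LC-MS/MS. Spectronaut label-free quantities were global-median-normalised, and values are average log2 fragment/vehicle ratios by unpaired t-test on proteins with ≥2 unique peptides.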

USP22 = molecular target: T2, USP22 (UniProt Q9UPT9)
T2 sequence (whole entry): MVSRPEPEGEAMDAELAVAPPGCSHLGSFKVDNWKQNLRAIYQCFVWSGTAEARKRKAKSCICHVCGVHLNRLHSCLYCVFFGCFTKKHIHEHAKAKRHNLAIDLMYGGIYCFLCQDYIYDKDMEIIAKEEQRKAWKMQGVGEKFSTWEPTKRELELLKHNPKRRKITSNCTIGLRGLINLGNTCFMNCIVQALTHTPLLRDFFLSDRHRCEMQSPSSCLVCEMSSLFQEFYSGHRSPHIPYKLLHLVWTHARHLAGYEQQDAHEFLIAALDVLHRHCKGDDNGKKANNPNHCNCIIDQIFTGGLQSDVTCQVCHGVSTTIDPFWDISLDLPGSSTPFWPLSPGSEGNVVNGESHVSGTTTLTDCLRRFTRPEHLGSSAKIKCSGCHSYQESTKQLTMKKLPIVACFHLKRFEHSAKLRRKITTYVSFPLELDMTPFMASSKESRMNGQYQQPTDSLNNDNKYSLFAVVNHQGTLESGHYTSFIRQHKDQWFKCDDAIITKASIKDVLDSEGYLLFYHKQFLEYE
Procedure, shortened: as §1

USP24 = USP24 (UniProt Q9UPU5)
Procedure, shortened: as §1

USP25 = molecular target: T3, USP25 (UniProt Q9UHP3)
T3 sequence (whole entry): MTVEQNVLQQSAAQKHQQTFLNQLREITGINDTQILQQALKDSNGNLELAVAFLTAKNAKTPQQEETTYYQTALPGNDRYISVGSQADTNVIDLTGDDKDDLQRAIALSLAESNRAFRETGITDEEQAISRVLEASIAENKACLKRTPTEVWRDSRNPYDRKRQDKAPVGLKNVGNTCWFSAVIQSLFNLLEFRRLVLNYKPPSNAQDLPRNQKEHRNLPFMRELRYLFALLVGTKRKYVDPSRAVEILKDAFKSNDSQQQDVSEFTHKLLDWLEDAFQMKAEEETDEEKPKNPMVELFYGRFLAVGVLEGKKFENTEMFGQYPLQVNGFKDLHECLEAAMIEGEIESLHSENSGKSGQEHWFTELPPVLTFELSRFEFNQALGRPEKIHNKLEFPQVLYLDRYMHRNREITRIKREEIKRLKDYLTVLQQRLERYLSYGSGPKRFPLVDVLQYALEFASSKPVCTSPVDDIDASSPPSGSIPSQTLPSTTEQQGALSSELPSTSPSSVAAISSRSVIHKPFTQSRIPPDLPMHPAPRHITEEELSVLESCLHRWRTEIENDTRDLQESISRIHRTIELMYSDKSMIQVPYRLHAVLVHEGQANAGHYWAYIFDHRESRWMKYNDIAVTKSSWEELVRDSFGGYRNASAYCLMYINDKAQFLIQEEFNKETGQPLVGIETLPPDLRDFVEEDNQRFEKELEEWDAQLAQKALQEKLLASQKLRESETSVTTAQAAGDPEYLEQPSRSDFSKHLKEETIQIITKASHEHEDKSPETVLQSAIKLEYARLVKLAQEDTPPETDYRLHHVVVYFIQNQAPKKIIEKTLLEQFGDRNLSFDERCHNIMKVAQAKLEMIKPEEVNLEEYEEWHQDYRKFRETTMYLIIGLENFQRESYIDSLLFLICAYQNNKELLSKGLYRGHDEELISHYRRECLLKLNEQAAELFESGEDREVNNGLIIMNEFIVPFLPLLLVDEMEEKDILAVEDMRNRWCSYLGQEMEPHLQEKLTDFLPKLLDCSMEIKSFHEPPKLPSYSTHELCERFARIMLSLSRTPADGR
Procedure, shortened: as §1

USP28 = molecular target: T4, USP28 (UniProt Q96RU2)
T4 sequence (whole entry): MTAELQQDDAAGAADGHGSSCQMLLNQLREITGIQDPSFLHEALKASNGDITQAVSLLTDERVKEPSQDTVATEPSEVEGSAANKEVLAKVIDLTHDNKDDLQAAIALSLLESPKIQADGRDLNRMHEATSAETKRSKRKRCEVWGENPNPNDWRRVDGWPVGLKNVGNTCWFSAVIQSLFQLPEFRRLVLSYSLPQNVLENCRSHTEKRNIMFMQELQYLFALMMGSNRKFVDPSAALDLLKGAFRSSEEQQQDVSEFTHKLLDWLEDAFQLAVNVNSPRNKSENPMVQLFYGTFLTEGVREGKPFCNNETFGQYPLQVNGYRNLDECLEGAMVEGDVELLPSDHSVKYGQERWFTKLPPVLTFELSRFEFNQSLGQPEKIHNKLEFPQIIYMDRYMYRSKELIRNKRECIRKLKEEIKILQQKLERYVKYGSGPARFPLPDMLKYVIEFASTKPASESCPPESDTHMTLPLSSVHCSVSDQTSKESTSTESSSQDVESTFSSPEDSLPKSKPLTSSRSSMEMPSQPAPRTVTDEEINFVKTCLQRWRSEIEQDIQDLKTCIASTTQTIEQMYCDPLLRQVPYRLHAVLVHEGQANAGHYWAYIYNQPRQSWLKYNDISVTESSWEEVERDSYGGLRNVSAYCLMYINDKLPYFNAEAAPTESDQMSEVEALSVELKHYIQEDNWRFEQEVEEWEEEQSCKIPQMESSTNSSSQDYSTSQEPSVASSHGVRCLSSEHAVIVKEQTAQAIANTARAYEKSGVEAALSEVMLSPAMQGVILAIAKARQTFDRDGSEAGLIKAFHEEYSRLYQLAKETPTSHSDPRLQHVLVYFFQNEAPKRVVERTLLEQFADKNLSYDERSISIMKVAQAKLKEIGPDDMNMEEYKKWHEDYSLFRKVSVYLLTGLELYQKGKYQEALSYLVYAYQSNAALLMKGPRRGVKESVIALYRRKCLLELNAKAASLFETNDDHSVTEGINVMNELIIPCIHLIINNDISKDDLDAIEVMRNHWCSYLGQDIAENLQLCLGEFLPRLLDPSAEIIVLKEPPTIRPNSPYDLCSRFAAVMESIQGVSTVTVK
Procedure, shortened: as §1

Measured: log2 ratio of Biotin-Ahx-Ub-VS probe labelling

Sequence of USP24 (Q9UPU5 whole entry): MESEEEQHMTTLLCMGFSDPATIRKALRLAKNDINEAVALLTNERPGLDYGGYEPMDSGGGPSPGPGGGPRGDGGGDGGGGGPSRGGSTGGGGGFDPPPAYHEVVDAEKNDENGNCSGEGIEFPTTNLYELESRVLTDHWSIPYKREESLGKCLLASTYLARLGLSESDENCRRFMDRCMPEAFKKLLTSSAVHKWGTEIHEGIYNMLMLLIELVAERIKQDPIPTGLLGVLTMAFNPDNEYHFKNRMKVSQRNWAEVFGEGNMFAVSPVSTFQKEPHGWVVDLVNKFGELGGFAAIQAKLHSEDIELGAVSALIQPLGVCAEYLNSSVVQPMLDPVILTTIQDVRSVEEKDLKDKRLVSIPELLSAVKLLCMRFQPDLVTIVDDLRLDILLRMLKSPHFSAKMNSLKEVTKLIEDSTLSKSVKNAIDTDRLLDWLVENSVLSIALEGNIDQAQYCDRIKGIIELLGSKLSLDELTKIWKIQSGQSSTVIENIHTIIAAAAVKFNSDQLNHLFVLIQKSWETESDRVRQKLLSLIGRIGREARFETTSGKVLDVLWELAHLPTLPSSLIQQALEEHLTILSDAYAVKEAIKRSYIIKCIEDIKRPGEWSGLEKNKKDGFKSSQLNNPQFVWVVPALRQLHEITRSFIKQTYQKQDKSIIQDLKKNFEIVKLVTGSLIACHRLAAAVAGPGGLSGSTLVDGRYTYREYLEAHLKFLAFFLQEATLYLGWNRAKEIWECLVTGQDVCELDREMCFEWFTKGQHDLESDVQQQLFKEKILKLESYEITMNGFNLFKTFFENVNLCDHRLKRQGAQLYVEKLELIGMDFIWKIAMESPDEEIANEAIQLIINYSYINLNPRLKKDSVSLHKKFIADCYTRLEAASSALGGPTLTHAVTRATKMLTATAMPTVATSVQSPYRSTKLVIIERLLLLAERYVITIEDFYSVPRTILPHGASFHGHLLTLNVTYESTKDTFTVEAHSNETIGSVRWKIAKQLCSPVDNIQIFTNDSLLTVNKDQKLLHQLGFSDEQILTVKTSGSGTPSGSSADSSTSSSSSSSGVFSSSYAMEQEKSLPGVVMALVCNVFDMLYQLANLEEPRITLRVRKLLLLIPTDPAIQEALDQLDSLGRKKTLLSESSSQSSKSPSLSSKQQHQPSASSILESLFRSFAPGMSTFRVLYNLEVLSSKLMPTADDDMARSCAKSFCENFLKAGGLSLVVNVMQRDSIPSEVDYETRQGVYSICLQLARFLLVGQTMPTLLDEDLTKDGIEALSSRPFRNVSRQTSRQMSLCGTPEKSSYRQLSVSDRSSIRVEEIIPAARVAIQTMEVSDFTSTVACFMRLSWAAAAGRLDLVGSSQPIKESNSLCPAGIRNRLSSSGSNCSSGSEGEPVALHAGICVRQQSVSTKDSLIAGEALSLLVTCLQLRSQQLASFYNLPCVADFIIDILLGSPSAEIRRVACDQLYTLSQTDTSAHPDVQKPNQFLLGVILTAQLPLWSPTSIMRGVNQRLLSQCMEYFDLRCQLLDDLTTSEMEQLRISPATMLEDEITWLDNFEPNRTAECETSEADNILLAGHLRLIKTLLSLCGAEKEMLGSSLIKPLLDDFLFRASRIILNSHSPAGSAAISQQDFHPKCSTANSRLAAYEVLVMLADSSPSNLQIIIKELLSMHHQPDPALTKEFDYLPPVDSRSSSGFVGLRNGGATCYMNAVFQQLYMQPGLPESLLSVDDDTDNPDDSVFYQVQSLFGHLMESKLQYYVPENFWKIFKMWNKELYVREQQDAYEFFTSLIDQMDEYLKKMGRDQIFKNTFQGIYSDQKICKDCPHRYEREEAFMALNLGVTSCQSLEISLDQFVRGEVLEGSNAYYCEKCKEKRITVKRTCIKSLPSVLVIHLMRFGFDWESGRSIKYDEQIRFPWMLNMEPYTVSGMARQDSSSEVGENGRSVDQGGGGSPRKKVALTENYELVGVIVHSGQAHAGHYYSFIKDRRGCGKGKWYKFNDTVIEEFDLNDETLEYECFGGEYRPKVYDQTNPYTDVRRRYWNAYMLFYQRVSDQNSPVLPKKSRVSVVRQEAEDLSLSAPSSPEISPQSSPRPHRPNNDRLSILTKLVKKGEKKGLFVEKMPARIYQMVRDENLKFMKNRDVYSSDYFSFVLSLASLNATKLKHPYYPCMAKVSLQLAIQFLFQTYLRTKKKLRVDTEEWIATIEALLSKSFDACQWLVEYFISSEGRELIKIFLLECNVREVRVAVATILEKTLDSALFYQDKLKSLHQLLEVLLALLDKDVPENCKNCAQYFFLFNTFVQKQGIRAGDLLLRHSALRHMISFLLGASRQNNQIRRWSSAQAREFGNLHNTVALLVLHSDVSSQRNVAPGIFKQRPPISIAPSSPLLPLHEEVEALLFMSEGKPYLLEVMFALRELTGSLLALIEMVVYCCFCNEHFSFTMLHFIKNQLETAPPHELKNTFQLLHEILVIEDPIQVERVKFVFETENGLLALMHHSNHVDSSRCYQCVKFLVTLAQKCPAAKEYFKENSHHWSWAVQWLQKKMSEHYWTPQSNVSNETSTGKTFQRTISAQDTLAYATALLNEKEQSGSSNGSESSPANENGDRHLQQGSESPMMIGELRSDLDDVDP

O=C(CCl)N1CCN2C(=O)CCC2C1 (stereo not given)
inactive: USP19 0.0407 | USP22 -0.0658 | USP24 0.14 | USP25 -0.508 | USP28 -0.38
